D2 PAM-1 – positive allosteric modulators of human D2 dopamine receptor; P14416; DiscoveRx D2 beta-arrestin cells, luminescence, 90 min; 100% = 57 uM dopamine signal; potentiation, % (test concentration not listed); 0.23% of 360,000 active; AID 624464; in the data active means potentiation above about 50%; inconclusive means mostly about 30% to 49%
Target sequence (P14416 whole entry, looked up): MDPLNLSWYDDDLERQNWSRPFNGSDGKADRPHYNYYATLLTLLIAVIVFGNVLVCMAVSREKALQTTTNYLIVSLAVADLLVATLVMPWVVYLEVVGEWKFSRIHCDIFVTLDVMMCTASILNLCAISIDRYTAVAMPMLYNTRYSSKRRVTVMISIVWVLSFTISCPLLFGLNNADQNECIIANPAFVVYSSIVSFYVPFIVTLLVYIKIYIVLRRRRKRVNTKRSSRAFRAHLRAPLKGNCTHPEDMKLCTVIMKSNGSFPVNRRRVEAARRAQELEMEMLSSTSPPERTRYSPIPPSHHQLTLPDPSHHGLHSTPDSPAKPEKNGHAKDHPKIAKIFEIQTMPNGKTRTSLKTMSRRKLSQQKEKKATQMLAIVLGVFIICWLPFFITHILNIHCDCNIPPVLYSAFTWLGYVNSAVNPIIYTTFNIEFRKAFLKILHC
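PathHunter beta-arrestin assay in DiscoveRx D2 cells. Compounds were added with an EC20 of dopamine (50 nM final) for 90 min at 37 deg C. Luminescence was read 1 h after detection reagent, with 57 uM dopamine as the EC100 control.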
D2 ag-1 – agonists of human D2 dopamine receptor; HEK293 T-REx D2 cells, calcium flux agonist mode; activation, % at 2 µM; 0.53% of 340,000 active;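 active means activation over 3 SD above normal in the single-dose calcium agonist read, cut at about 30% in these data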
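Agonism scored from kinetic calcium signal (1 read/sec, 180 s) following compound pin transfer, after a 10 s baseline. Cells: HEK293 Trex line expressing inducible D2 receptor coupled to calcium, dye-loaded after overnight culture at 30 C.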
D2 antagonist – antagonists of human D2 dopamine receptor; inhibition, % at 10 µM; P14416; 2% of 340,000 active; HEK293 TREx D2 cells, calcium flux, dopamine EC80; in the data active means inhibition above about 30%; inactive means below that, where a call was filed
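Inhibition of EC80 dopamine-driven calcium flux, recorded kinetically, defines activity here; cells are a tetracycline-induced HEK293 T-REx line expressing force-coupled D2.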
D2 PAM-2 – D2 dopamine receptor (human) potentiation; P14416; HEK293 T-REx D2, calcium flux, EC20 dopamine potentiation; potentiation, % at 10 µM; 0.34% of 340,000 active;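 active means potentiation over 3 SD above the plate norm, cut at about 30% in these data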
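Primary screen. Calcium kinetics in induced HEK293 T-REx D2 cells: compound pre-addition 180 s, EC20 dopamine, 180 s more.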
D2 ag-2 – human D2 receptor agonism in beta-arrestin assay; P14416; DiscoveRx PathHunter D2 beta-arrestin, luminescence, 90 min; 100% = 57 uM dopamine signal; activation, % (test concentration not listed); 0.084% of 360,000 active; in the data active means activation above about 40%; inconclusive means between about 15% and that limit
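Agonist mode: compounds alone added to overnight-plated D2 PathHunter cells for 90 min at 37 C, with 57 uM final dopamine (EC100) defining full response. Beta-arrestin recruitment detected by chemiluminescent reagent, read after 1 h at ambient temperature.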
Large screens that a line does not name were inactive; ! = not active in a repeat. In the library only some 2.4% were active in any assay of this set; here they are far more common.

Cn1c(CN2CCCC2)c(C#N)c2ccccc21	D2 antagonist 82.8
COCCN1CC(O)=C(c2nc3ccccc3c(=O)[nH]2)C1=N	D2 antagonist 38
O=C(O)CC1SC(=Nc2ccccc2)N(c2ccccc2)C1=O (centres undefined)	D2 antagonist 43
O=c1c2cc(NC(=S)NCCN3CCCCCC3)ccc2nc2n1CCCCC2	none
O=C(c1cccc(Br)c1)N1CCN(C(=O)c2cccc(Br)c2)CC1	D2 PAM-2 35
COc1ccc(-c2cc(C(C)=O)c(C)n2CCC(=O)Nc2ccc(C)cc2Cl)cc1	none (no result: D2 PAM-1, D2 antagonist, D2 ag-2)
CCN1C(=S)SC(=O)C1=C1C=C(C)OC(C)=C1	D2 antagonist 57.2
CCN(CC)CCNC(=O)c1cc2c(=O)n(C)c3ccccc3c2n1C	D2 antagonist 37
CCOC(=O)c1c(C)n(-c2ccc(C)cc2)c2ccc(O)c(CN(C)C)c12	D2 antagonist 40
O=C(CSc1nnnn1Cc1ccccc1)NCC(=O)c1ccccc1	none
O=c1[nH]c(CN2CCN(Cc3ccccc3)CC2)nc2scc(-c3ccccc3)c12	D2 antagonist 68.8
O=[N+]([O-])c1ccccc1NCCNS(=O)(=O)c1ccc(Cl)cc1	D2 antagonist 33.8
COc1cccc(OCC(=O)O)c1	D2 PAM-2 39.5
Cc1cc(F)ccc1S(=O)(=O)NCC(c1ccco1)S(=O)(=O)c1cccs1 (centres undefined)	none (no result: D2 PAM-1, D2 antagonist, D2 ag-2)
CCOC(=O)N1CCC(NC(=O)c2cnn(-c3ccc(C)cc3)c2C2CCN(C(=O)OC(C)(C)C)CC2)CC1	none (no result: D2 PAM-1, D2 antagonist, D2 ag-2)
N/C(=N\OC(=O)c1cc(Cl)ccc1Cl)c1cccnc1	D2 PAM-1 72.9, D2 ag-2 inconclusive (no result: D2 ag-1, D2 antagonist)
COc1ccc(NC(=O)Cc2ccccc2)cc1	none
CCCCNC(=O)c1cnc2sc(N3CCCCCC3)nn2c1=O	none (no result: D2 PAM-1, D2 antagonist, D2 ag-2)
CC1CCCC(NC(=O)COC(=O)c2cccc(NS(=O)(=O)/C=C/c3ccccc3)c2)C1C (centres undefined)	D2 antagonist 49.8
COc1cc(OC)cc(C(=O)NC(=S)Nc2ccc(NC(=O)c3ccco3)cc2)c1	D2 PAM-2 37
CCn1c(SCC(=O)c2[nH]c(C)c(C(C)=O)c2C)nnc1-c1cccs1	D2 antagonist 99
CCC(=O)N1CCCc2cc(S(=O)(=O)N3CCN(c4ncccn4)CC3)ccc21	D2 antagonist 31.3
O=C(Cc1ccccc1)Nn1c(O)c(/C=C2\C=Nc3ccccc32)sc1=S	D2 ag-1 34.0
CN1/C(=C/C=C(/C#N)C(N)=O)C(C)(C)c2ccccc21	none (no result: D2 ag-1, D2 antagonist, D2 PAM-2)
COc1ccc(-c2ccc3c(c2)S(=O)(=O)c2cccc(C(=O)N4CCN(C5CCCCC5)CC4)c2C3=O)cc1OC	D2 PAM-1 118, D2 ag-2 inconclusive (no result: D2 ag-1, D2 antagonist, D2 PAM-2)
CC1CCc2c(sc(NC(=O)c3cc(-c4ccc(Br)cc4)on3)c2C(N)=O)C1 (centres undefined)	none (no result: D2 PAM-1, D2 antagonist, D2 ag-2)
CCOC(=O)N1CCN(Cc2nc3cc(NC(=O)c4ccc([N+](=O)[O-])cc4)ccc3n2C(C)C)CC1	none (no result: D2 PAM-1, D2 antagonist, D2 ag-2)
CCC1(C)SC(NC(C)=O)=NN1C(C)=O (centres undefined)	none
O=C(NC1CC(=O)N(c2ccc(Cl)cc2)C1)c1cc2ccccc2o1 (centres undefined)	none (no result: D2 PAM-1, D2 antagonist, D2 ag-2)
COc1ccccc1N1CCN(C2CCN(C(=O)c3cccc(F)c3)CC2)CC1	none
CS(=O)(=O)Cc1ccc(C(=O)NC2CCN(Cc3ccccc3)C2)cc1 (centres undefined)	none
COc1nc(Oc2ccc(=O)n(-c3ccccc3)n2)nc(N(C)C)n1	none (no result: D2 PAM-1, D2 antagonist, D2 ag-2)
COc1ccc(CC(=O)Nc2cccc(-c3nnc(-c4ccccc4)o3)c2)cc1OC	D2 PAM-1 54
CCOc1ccc(-n2nc3ccc(NC(=O)COc4ccccc4C)cc3n2)cc1	none (no result: D2 PAM-1, D2 antagonist, D2 ag-2)
COc1ccc(Cn2c(SCc3ccc(C(=O)NC(C)C)cc3)nc3cccnc32)cc1	none (no result: D2 PAM-1, D2 antagonist, D2 ag-2)
CCC1(c2ccc(F)cc2)NC(=O)N(CC(=O)c2ccc[nH]2)C1=O (centres undefined)	D2 antagonist 30 (no result: D2 PAM-2)
CCOc1ccccc1CNC(=O)C(CC)n1nc(C)c2c(C)n(-c3ccccc3)nc2c1=O (centres undefined)	none (no result: D2 PAM-1, D2 antagonist, D2 ag-2)
CC(C)(C)c1ccc(C(=O)NCCCNC(=O)c2ccco2)cc1	none
Cc1nc2scc(C)n2c(=O)c1S(=O)(=O)NCC1CCN(Cc2ccc(F)cc2)CC1	D2 antagonist 34
O=[N+]([O-])c1ccc(C=CC=Cc2ccccc2)cc1	none (no result: D2 ag-1, D2 antagonist, D2 PAM-2)
COc1cc(NC(=O)CCc2c(C)nc3c4c(C)cc(C)nc4nn3c2C)cc(OC)c1	none (no result: D2 PAM-1, D2 antagonist, D2 ag-2)
CCCC12CN3CC(C)(CN(C1)C3c1ccc(OCc3ccccc3)cc1)C2=O (centres undefined)	none (no result: D2 PAM-1, D2 antagonist, D2 ag-2)
COc1ccc(CNS(=O)(=O)c2cc3c(cc2C)n(C)c(=O)c(=O)n3C)cc1	none (no result: D2 PAM-1, D2 antagonist, D2 ag-2)
